Reference: PubChem BioAssay

Test: probe aEGFR binding to arrayed compounds – biochemical, biotinylated probe, 635/667 nm fluorescence, primary screen (AID 1097);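 also: probe is a biotinylated anti-EGFR antibody binding compounds printed on slides; score combines fluorescence near 667 nm and signal to noise of each spot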
Details: small-molecule microarray, higher = more signal

Question: Which composite z-score does the source give for `CC(=O)NCCCC[C@@H]1NC(=O)[C@@H]2C[C@H](C(=O)NCCCCCCN(C)C)[C@H](c3ccc(O)cc3)N2C1=O` here?
Answer: 0.177

Question: For `O=C(NCc1ccccc1)[C@@]1(CCS(=O)(=O)c2ccccc2)COC(c2ccc(OCCCO)cc2)=N1`, which composite z-score is on record?
Answer: 0.0033

Question: With `O=C1O[C@@H](c2ccccc2)[C@@H](c2ccccc2)N2[C@@H](c3ccc(O)cc3)[C@]3(C(=O)Nc4ccccc43)[C@@H](C(=O)N3CCN(c4ncccn4)CC3)[C@H]12` as the compound, how does the composite z-score read?
Answer: -0.179

Question: Which composite z-score does the source give for `COc1ccc(C(O)C2C=CC3C(=O)N(C)C(=O)C3N2N2CCCCC2)cc1OCc1ccccc1` (stereo unspecified) here?
Answer: 0.0787

Question: For `COc1cc([C@@H]2N[C@H](C(=O)O)Cc3c2[nH]c2ccccc32)cc(OC)c1OC`, which composite z-score is on record?
Answer: -0.0069

Question: Which composite z-score does the source give for `COCCOC(=O)N1C(=O)[C@@]2(c3cc(C#CC4=CCCCC4)ccc31)[C@H](C(=O)NC[C@H](O)c1ccccc1)[C@H]1C(=O)O[C@H](c3ccccc3)[C@H](c3ccccc3)N1[C@@H]2c1ccccc1OCCO` here?
Answer: -0.0316

Question: Which composite z-score does the source give for `COc1ccc(CCNC(=O)[C@@]2(c3ccc([N+](=O)[O-])cc3)CC(=O)N(C(C)C)[C@@H]2c2ccc(CO)cc2)cc1` here?
Answer: -0.318

Question: With `CC(=O)NCCCC[C@@H]1NC(=O)[C@H]2C[C@@H](C(=O)NCCCCCCN(C)C)[C@@H](c3ccc(O)cc3)N2C1=O` as the compound, how does the composite z-score read?
Answer: 0.0122

Question: For `NC(=O)NCC#Cc1ccc2c(c1)[C@]1(C(=O)N2)[C@H](c2ccccc2OCCO)N2[C@H](c3ccccc3)[C@H](c3ccccc3)OC(=O)[C@H]2[C@@H]1C(=O)N1CCN(c2ncccn2)CC1`, which composite z-score is on record?
Answer: -0.0286

Question: With `CO[C@H]1COC(=O)CC=C[C@H](C)[C@@H](OC)COC(=O)CC=C[C@@H]1C` as the compound, how does the composite z-score read?
Answer: -0.0273

Question: For `CN(C)C(=O)[C@@]1(Cc2ccccc2N=[N+]=[N-])N=C(c2ccc(OCCCO)cc2)O[C@H]1c1ccccc1CN=[N+]=[N-]`, which composite z-score is on record?
Answer: 0.355

Question: Which composite z-score does the source give for `O=C(CS)NCCCCCNC(=O)[C@H]1C[C@H]2C(=O)N3CCC[C@H]3C(=O)N2[C@H]1c1ccc(O)cc1` here?
Answer: -0.184

Question: Which composite z-score does the source give for `Cc1ccccc1C(O)C1C=CC2C(=O)N(c3ccccc3)C(=O)C2N1Nc1ccc(C#N)cc1` (stereo unspecified) here?
Answer: 0.413

Question: For `COC(=O)[C@@]1(Cc2ccccc2N=[N+]=[N-])N=C(c2ccc(OCCCO)cc2)O[C@H]1c1ccccc1CN=[N+]=[N-]`, which composite z-score is on record?
Answer: -0.114

Question: Which composite z-score does the source give for `CCCCCCc1nc(C2CC2)c(C)c2c1[Si](C(C)C)(C(C)C)OC2` here?
Answer: -0.202

Question: With `C[N+](C)(C)CCCC[C@@H]1NC(=O)[C@H]2C[C@@H](C(=O)NCc3ccc(F)cc3)[C@@H](c3cccc(OCCO)c3)N2C1=O` as the compound, how does the composite z-score read?
Answer: -0.118

Question: For `CCCNC(=O)[C@@H]1c2ccccc2C(=O)N(Cc2cc(F)cc(C(F)(F)F)c2)[C@H]1c1ccc(CO)cc1`, which composite z-score is on record?
Answer: 0.289

Question: For `C#CCCCON=C1C[C@@H](O)[C@@H](O)[C@@H]2[C@@H]3C(=O)N(Cc4ccc5c(c4)OCO5)C(=O)[C@@H]3CC[C@H]12`, which composite z-score is on record?
Answer: -0.02

Question: With `Cc1ccc([C@@H]2CC=C(C(=O)O)[C@H](c3ccccc3)N2S(=O)(=O)c2ccc(C)cc2)cc1` as the compound, how does the composite z-score read?
Answer: 0.0582

Question: With `C=CCNC(=O)[C@H]1[C@@H]2C(=O)O[C@@H](c3ccccc3)[C@@H](c3ccccc3)N2[C@@H](c2ccc(O)cc2)[C@]12C(=O)Nc1ccc(C#CCNC(N)=O)cc12` as the compound, how does the composite z-score read?
Answer: -0.216

Question: With `O=C(NCC(F)(F)F)[C@@H]1c2ccccc2C(=O)N(Cc2ccccc2Cl)[C@H]1c1ccc(CO)cc1` as the compound, how does the composite z-score read?
Answer: -0.0721

Question: With `C=C[C@H](OC)[C@@H](OC(=O)Nc1ccc(SC)cc1)c1ccc(OC)c(O)c1` as the compound, how does the composite z-score read?
Answer: -0.338

Question: For `C=CC[C@]1(C(=O)OC)N=C(c2ccc(OCCCO)cc2)O[C@H]1c1ccccc1CN=[N+]=[N-]`, which composite z-score is on record?
Answer: -0.0828

Question: With `COC(=O)Cn1c(C(=O)N2CCCC2)cc2c1C[C@H]1CN(C(=O)c3ccccc3)[C@@](Cc3ccccc3)(C(=O)OC)[C@@H]21` as the compound, how does the composite z-score read?
Answer: 0.168

Question: Which composite z-score does the source give for `Cc1ccc(S[C@]2(C(=O)NCCCN(C)C)CC(=O)N(Cc3ccccc3)[C@@H]2c2ccc(CO)cc2I)cc1` here?
Answer: -0.13

Question: With `C#CCCCON=C1C[C@@H](O)[C@@H](O)[C@@H]2[C@@H]3C(=O)N(Cc4ccc5c(c4)OCO5)C(=O)[C@@H]3CC[C@@H]12` as the compound, how does the composite z-score read?
Answer: -0.0389
